The values below come from paper PMC7862700, “An all-to-all approach to the identification of sequence-specific readers for epigenetic DNA modifications on cytosine”.

Common to all, as to test: DAPPL (digital affinity profiling via proximity ligation, sequencing); 10 mM Tris-HCl pH 7.5, 50 mM NaCl, 1 mM DTT, 4% glycerol, room temperature, 30 min; GST-TFs on glutathione beads, 16-mer random dsDNA library, 0.1% formaldehyde crosslink after washing; high values mean tight binding
Holding throughout (details): protein: recombinant; tags: N-terminal GST; dsDNA, one strand shown

One assay concerns the target T1, ERF (Homo sapiens, UniProt P50548 1-548).
T1 sequence: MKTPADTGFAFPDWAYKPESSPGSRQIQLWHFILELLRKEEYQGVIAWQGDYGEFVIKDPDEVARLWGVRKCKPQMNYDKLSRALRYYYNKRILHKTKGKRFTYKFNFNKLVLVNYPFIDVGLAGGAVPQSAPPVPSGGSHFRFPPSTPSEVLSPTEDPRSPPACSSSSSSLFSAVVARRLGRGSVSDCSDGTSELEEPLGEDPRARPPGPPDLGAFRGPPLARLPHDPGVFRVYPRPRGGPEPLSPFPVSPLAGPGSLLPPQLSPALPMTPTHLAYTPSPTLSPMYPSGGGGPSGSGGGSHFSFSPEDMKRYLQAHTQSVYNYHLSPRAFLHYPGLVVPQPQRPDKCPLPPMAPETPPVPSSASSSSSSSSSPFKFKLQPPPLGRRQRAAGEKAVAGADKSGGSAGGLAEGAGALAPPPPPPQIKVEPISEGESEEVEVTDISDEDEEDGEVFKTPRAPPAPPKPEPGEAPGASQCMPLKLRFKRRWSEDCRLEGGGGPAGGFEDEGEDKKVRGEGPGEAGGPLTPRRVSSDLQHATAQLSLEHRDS
The method, boiled down:
(§1)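 A tag-only sample was pooled with DNA-barcoded human transcription factors that had been expressed in yeast as GST fusions and captured on glutathione beads. The pools were incubated for 30 min at room temperature with 200 nmole of a random double-stranded 16-mer DNA library in Tris/NaCl/DTT/glycerol buffer, then washed, crosslinked with 0.1% formaldehyde, proximity-ligated (BsaI/T4 ligase, 1 h, 37 °C), PCR-amplified and sequenced on an Illumina NextSeq500. Binding signal is each hexamer's read frequency for a factor divided by its frequency for the tag-only sample.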

A further assay addresses T2, ETV3L (Homo sapiens, UniProt Q6ZN32 1-361).
T2 sequence: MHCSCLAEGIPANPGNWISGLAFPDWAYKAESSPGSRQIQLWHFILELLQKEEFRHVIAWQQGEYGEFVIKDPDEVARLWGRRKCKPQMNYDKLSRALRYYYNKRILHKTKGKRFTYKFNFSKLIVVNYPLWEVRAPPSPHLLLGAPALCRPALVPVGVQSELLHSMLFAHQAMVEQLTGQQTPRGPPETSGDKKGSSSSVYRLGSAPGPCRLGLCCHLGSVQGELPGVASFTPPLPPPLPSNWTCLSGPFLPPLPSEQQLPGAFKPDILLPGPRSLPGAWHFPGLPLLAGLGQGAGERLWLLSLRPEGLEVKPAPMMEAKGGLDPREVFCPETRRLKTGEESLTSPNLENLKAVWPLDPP
The method, boiled down:
as §1

The target of a further assay is T3, ETS2 (Homo sapiens, UniProt P15036 1-469).
T3 sequence: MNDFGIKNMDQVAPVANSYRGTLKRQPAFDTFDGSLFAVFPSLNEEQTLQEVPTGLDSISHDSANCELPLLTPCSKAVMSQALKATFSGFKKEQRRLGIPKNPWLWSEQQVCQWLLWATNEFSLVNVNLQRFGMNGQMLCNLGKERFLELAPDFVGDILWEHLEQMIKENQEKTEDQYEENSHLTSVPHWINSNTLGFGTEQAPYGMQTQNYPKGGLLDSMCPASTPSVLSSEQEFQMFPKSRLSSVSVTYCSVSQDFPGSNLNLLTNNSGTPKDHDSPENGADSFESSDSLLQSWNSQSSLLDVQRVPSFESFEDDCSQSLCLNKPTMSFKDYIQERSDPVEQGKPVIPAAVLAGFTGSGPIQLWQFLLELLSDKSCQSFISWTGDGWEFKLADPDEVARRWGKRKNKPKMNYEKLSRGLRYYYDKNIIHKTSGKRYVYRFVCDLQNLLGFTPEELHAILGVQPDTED
The method, boiled down:
as §1

A further assay addresses T4, SPDEF (Homo sapiens, UniProt O95238 1-335).
T4 sequence: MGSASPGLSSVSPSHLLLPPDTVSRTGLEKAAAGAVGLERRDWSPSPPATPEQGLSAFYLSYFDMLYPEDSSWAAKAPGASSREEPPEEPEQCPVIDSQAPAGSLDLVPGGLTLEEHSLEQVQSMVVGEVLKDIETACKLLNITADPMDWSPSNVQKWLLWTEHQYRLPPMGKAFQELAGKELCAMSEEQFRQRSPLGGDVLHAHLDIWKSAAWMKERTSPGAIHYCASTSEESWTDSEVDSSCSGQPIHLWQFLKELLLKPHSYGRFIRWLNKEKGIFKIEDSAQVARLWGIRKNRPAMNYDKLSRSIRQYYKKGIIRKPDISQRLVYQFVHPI
The procedure, abridged:
as §1

Another assay addresses T5, ETV7 (Homo sapiens, UniProt Q9Y603 1-341).
T5 sequence: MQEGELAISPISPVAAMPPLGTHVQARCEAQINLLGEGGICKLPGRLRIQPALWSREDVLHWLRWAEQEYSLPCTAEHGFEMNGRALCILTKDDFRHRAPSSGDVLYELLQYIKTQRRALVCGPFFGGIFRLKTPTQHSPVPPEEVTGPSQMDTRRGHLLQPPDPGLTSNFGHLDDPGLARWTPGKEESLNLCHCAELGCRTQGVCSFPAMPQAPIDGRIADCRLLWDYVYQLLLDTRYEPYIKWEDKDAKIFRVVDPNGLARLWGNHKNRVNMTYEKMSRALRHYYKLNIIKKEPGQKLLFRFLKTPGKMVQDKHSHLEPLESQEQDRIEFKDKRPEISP
The method, boiled down:
as §1

In another assay the target is T6, ETV3 (Homo sapiens, UniProt P41162-2 1-143).
T6 sequence: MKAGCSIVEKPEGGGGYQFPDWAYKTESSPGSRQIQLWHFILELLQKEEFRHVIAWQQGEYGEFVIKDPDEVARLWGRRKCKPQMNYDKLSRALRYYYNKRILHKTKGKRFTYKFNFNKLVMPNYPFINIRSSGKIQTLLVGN
The procedure, abridged: as §1

For the next assay, the target named is ETV6 (Homo sapiens, UniProt P41212 1-452). The procedure, abridged: as §1
Chain of ETV6 (P41212 whole entry): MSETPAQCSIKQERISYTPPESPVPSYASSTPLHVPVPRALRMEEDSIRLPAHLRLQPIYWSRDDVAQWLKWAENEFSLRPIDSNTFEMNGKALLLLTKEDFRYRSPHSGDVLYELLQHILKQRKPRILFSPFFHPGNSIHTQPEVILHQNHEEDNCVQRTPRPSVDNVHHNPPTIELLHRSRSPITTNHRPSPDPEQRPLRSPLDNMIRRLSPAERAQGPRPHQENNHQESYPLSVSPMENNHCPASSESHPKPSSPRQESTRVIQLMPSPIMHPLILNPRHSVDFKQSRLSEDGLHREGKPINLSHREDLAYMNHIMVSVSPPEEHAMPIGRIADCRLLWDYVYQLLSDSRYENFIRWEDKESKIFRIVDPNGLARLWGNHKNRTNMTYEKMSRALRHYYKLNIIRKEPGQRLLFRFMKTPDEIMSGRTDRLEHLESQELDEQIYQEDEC

On to AGCAGC, for which the binding signal in the assay with ERF was 1.08 fold enrichment (6-mer frequency, TF over GST control); with ETV3L it was 1.09 fold enrichment (6-mer frequency, TF over GST control); with ETS2, 1.2 fold enrichment (6-mer frequency, TF over GST control); in the assay with SPDEF, 1.02 fold enrichment (6-mer frequency, TF over GST control); in the assay with ETV7, 1.19 fold enrichment (6-mer frequency, TF over GST control); with ETV3, 1.08 fold enrichment (6-mer frequency, TF over GST control). Besides, the binding signal with ETV6 was 1.04 fold enrichment (6-mer frequency, TF over GST control).
For the sequence ATAAGC, the binding signal in the assay with ERF is 1.18 fold enrichment (6-mer frequency, TF over GST control); with ETV3L it was 1.12 fold enrichment (6-mer frequency, TF over GST control); in the assay with ETS2 it was 1.08 fold enrichment (6-mer frequency, TF over GST control); in the assay with SPDEF, 1.07 fold enrichment (6-mer frequency, TF over GST control); with ETV7, 1.11 fold enrichment (6-mer frequency, TF over GST control); with ETV3 it was 1.11 fold enrichment (6-mer frequency, TF over GST control). Besides, the binding signal with ETV6 was 1.02 fold enrichment (6-mer frequency, TF over GST control).
For TACTGA, the binding signal is 1.17 fold enrichment (6-mer frequency, TF over GST control) with ERF; 1.13 fold enrichment (6-mer frequency, TF over GST control) with ETV3L; 1.1 fold enrichment (6-mer frequency, TF over GST control) in the assay with ETS2; 1.14 fold enrichment (6-mer frequency, TF over GST control) in the assay with SPDEF; 1.01 fold enrichment (6-mer frequency, TF over GST control) with ETV7; 1.11 fold enrichment (6-mer frequency, TF over GST control) in the assay with ETV3.
Take ACAGAT: the binding signal with ERF was 1.06 fold enrichment (6-mer frequency, TF over GST control); in the assay with ETV3L, 1.01 fold enrichment (6-mer frequency, TF over GST control); in the assay with ETS2, 1.03 fold enrichment (6-mer frequency, TF over GST control); with SPDEF, 1.05 fold enrichment (6-mer frequency, TF over GST control); in the assay with ETV7, 1.12 fold enrichment (6-mer frequency, TF over GST control); in the assay with ETV3 it was 1.02 fold enrichment (6-mer frequency, TF over GST control).
As to TTGGGC, the binding signal is 1.12 fold enrichment (6-mer frequency, TF over GST control) with ERF; 1.22 fold enrichment (6-mer frequency, TF over GST control) in the assay with ETV3L; 1.12 fold enrichment (6-mer frequency, TF over GST control) with ETS2; 1 fold enrichment (6-mer frequency, TF over GST control) in the assay with SPDEF; 1.09 fold enrichment (6-mer frequency, TF over GST control) with ETV7; 1.04 fold enrichment (6-mer frequency, TF over GST control) in the assay with ETV3. The binding signal with ETV6 is 1.11 fold enrichment (6-mer frequency, TF over GST control).
As to GGTGTT, the binding signal was 1.14 fold enrichment (6-mer frequency, TF over GST control) in the assay with ERF; 1.07 fold enrichment (6-mer frequency, TF over GST control) in the assay with ETV3L; 1.08 fold enrichment (6-mer frequency, TF over GST control) with ETS2; 1.1 fold enrichment (6-mer frequency, TF over GST control) in the assay with SPDEF; 1.01 fold enrichment (6-mer frequency, TF over GST control) with ETV7; 1.05 fold enrichment (6-mer frequency, TF over GST control) with ETV3. In the assay with ETV6, the binding signal was 1.1 fold enrichment (6-mer frequency, TF over GST control).
In the case of CAACCA, the binding signal with ERF is 1.14 fold enrichment (6-mer frequency, TF over GST control); in the assay with ETV3L, 1.05 fold enrichment (6-mer frequency, TF over GST control); in the assay with ETS2 it was 1.1 fold enrichment (6-mer frequency, TF over GST control); in the assay with SPDEF it was 1.09 fold enrichment (6-mer frequency, TF over GST control); with ETV7, 1.04 fold enrichment (6-mer frequency, TF over GST control); with ETV3 it was 1.1 fold enrichment (6-mer frequency, TF over GST control). Also, the binding signal with ETV6 is 1.03 fold enrichment (6-mer frequency, TF over GST control).
As for GGCTAG, the binding signal is 1.17 fold enrichment (6-mer frequency, TF over GST control) with ERF; 1.06 fold enrichment (6-mer frequency, TF over GST control) with ETV3L; 1.14 fold enrichment (6-mer frequency, TF over GST control) with ETS2; 1.14 fold enrichment (6-mer frequency, TF over GST control) in the assay with SPDEF; 1.2 fold enrichment (6-mer frequency, TF over GST control) with ETV7; 1.13 fold enrichment (6-mer frequency, TF over GST control) with ETV3. Further, the binding signal with ETV6 was 1.18 fold enrichment (6-mer frequency, TF over GST control).
Consider AGCTAA, for which the binding signal with ERF was 1.1 fold enrichment (6-mer frequency, TF over GST control); with ETV3L, 1.05 fold enrichment (6-mer frequency, TF over GST control); with ETS2, 1.15 fold enrichment (6-mer frequency, TF over GST control); with SPDEF, 1.02 fold enrichment (6-mer frequency, TF over GST control); with ETV7, 1.1 fold enrichment (6-mer frequency, TF over GST control); with ETV3, 1.1 fold enrichment (6-mer frequency, TF over GST control).
